# CHX counter = Cycloheximide Counterscreen for Small Molecule Inhibitors of Shiga Toxin; cell reporter, cycloheximide protein synthesis inhibition counterscreen; AID 2314, 2010; 300,000 compounds, 12% hits; max response, %; in the data active = max response mostly above about 13%, no sharp cut-off; inactive = mostly below about 14%; note: read at 38.3 µM for the half of the compounds with a filed dose
# AMA1-RON2 inh = qHTS for Inhibitors of AMA1-RON; Towards Development of Antimalarial Drug Lead: Primary Screen. Plasmodium falciparum AMA1 (3D7) - RON2 peptide interaction. AlphaScreen AMA1-biotinylated RON2 peptide binding. Potency, µM (titrated, usually from 58.2 µM), usual class: inhibitors. 360,000 compounds, 0.2% hits; note: nearly all actives have a fitted effect of over 45% in size
#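 AMA1 (3D7) with his tag at 25 nM final met compounds first, then biotinylated RON2 peptide at 25 nM; detection used donor plus acceptor beads, 10 µg/mL apiece, read by AlphaScreen after 30 min at room temperature.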
# AmpC detergent = qHTS Inhibitors of AmpC Beta-Lactamase (assay with detergent). AmpC hydrolysis of nitrocefin, absorbance 480 nm, 0.01% Triton. Potency, µM (doses to about 114 µM), hits mostly inhibitors. 370,000 compounds, 0.041% hits; note: nearly all actives have a fitted effect of over 25% in size
# Target sequence (P00811 whole entry, looked up): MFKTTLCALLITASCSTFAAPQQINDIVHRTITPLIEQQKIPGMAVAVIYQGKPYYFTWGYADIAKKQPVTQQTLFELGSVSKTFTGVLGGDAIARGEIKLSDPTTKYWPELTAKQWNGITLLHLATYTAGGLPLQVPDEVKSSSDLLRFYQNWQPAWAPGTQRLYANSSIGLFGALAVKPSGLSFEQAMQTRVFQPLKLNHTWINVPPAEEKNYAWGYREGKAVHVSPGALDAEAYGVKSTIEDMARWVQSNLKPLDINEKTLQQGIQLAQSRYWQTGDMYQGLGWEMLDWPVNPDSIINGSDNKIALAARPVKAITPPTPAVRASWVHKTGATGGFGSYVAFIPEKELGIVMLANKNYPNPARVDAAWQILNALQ
#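 20 mM phosphate pH 7.0 + 0.01% (detergent screen) or 0.0001% Triton X-100; 5.3 nM AmpC reagent; cpd preinc 15 min RT; nitrocefin (800 uM stock) to start; A480 q20 s × 4 min; Activity was normalised to no-enzyme and no-compound control wells.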
# Shiga toxin inh = A qHTS for Small Molecule Inhibitors of Shiga Toxin | AID 2315, 2010 | 290,000 compounds, 9.2% hits | Vero cells, Shiga toxin protein synthesis inhibition reporter | inhibition, % at 38.7 µM; in the data active = inhibition mostly above about 28%, no sharp cut-off; inactive = mostly below about 43%
# SARS PLpro yeast = qHTS of Yeast-based Assay for SARS-CoV PLP; 330,000 compounds, 0.19% hits; S. cerevisiae expressing SARS-CoV PLpro, growth rescue; AID 485353, 2010; Potency, µM (highest dose often 32.9 µM), hits mostly activators; calls by dose curve; note: nearly all actives have a fitted effect of over 55% in size
# AmpC inh no detg = qHTS Inhibitors of AmpC Beta-Lactamase (assay without detergent). P00811. AmpC nitrocefin hydrolysis, absorbance 480 nm, 0.0001% Triton. Potency, µM (highest dose often 57.1 µM), actives largely listed as inhibitors. 330,000 compounds, 0.52% hits; note: nearly all actives have a fitted effect of over 20% in size
#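 20 mM phosphate pH 7.0 + 0.01% (detergent screen) or 0.0001% Triton X-100; 5.3 nM AmpC reagent; cpd preinc 15 min RT; nitrocefin (800 uM stock) to start; A480 q20 s × 4 min; Activity was normalised to no-enzyme and no-compound control wells.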
# Numbers stand for hits; . = inactive; ? = inconclusive; / = no result shown; [ ] = dose if it differs, or a comment. The entries come from a sample that favours hits as a whole. Unless noted, calls come from the whole dose curve; as a rule, active = well fitted curve in the direction sought with a large enough effect; inconclusive = small, poorly fitted or top-dose-only effect, or another doubt; inactive = no such curve, though single readings can be large; an effect the other way counts as inactive or inconclusive.
SMILES,CHX counter,AMA1-RON2 inh,AmpC detergent,Shiga toxin inh,SARS PLpro yeast,AmpC inh no detg
Cc1ccc(C(NC(=O)/C=C\c2ccc3c(c2)OCO3)C(=O)Nc2ccc3c(c2)OCO3)cc1 (centres undefined),.,.,.,.,.,.
CCc1nnc(NC(=O)c2cccc(NC(=O)C(C)C)c2)s1,45,.,?,.,.,.
COc1ccc(CCc2cc(OC)cc(=O)o2)cc1,19,.,.,.,.,.
CCCCOc1ccc(CN=C(N)N)cc1Cl,.,.,.,.,.,.
COC(=O)c1ccc(N=NN2CCOCC2)cc1,41,.,.,34,?,.
O=C(Nc1nc(-c2ccccc2)cs1)c1cccc([N+](=O)[O-])c1,50.5,.,.,100.0,.,.
CN1CCC(N(C)C(=O)/C=C/c2cn(-c3ccccc3)nc2-c2cccs2)CC1,.,.,.,.,.,.
O=C(NNC(=O)c1cccnc1SCc1cccc([N+](=O)[O-])c1)c1ccc(F)cc1,.,.,.,.,.,.
CC1=Nc2cc(C(=O)NCc3ccco3)ccc2Sc2ccc(C)cc21,.,.,.,.,.,.
CCCCc1ccc(NC(=O)Nc2cccnc2)cc1,76.1,.,.,152.9,.,.
COC(=O)C1CCN(C(=O)/C=C/c2ccccc2)CC1,.,.,?,41,.,.
CC(=O)CCc1ccc(OCCCCn2cncn2)cc1,20,.,.,51,.,.
O=C(c1cccc(Cl)c1)N1CCC(N2CCC(C(=O)N3CCOCC3)CC2)CC1,.,.,.,.,.,.
Cc1ccc(NC(=O)CCC(=O)c2cccs2)cc1F,26.8,.,.,.,.,.
CCOc1ccccc1N/C=C(\C#N)c1nc2ccccc2n1C,.,.,.,.,.,.
CCOc1ccc(-n2cnnn2)cc1S(=O)(=O)NCCc1ccc(OC)c(OC)c1,.,.,.,.,.,.
O=C(c1cc(-c2ccc(Br)cc2)nc2ccccc12)N1CCN(c2ccccc2O)CC1,/,.,.,/,.,.
Cc1ccc(S(=O)(=O)NCCC(=O)Nc2ccc3c(c2)OCO3)cc1,.,.,.,.,.,.
CN(C)c1ccc(Sc2ccc3nc(N)nc(N)c3c2)cc1,/,10µM,/,/,/,/
COc1cccc2oc3cc(C#Cc4ccccn4)ccc3c(=O)c12,27,.,.,35,.,.
COc1cc(CC2C(=O)N(C)C(=O)N(C)C2=O)ccc1OCc1ccccc1,.,.,.,.,.,.
COc1ccc(CNc2ccccn2)c(O)c1,20,.,.,48,.,.
CC1CCCN(C(=O)c2cc3ccccc3cc2O)C1 (centres undefined),.,.,.,.,.,.
COc1cc(CNCCO)ccc1OCCc1ccccc1,12.7,.,.,.,.,.
O=C(NCc1cccnc1)Nc1ccccc1,.,.,.,.,.,.
SMILES,CHX counter,AMA1-RON2 inh,AmpC detergent,Shiga toxin inh,SARS PLpro yeast,AmpC inh no detg
Cc1ccc(OCC(=O)N(Cc2ccccc2)C(C)C)c([N+](=O)[O-])n1,.,.,.,.,.,.
CCC(CC)C1=NN2C(=N)/C(=C/c3ccc(OC(=O)c4ccco4)cc3)C(=O)N=C2S1,.,.,.,.,.,.
COC(=O)c1sc(NC(=O)c2ccncc2)nc1C,.,.,?,.,.,.
COCCCN1C(=O)C(CC(=O)NCc2cccc3ccccc23)CC(C(=O)N(C)C)=C1C (centres undefined),/,.,/,/,/,/
N#CC(Cc1ccc(OC(F)F)cc1)c1nc2ccccc2[nH]1 (centres undefined),26,.,.,66,.,.
Cc1ccc(C(=O)N(CCN2CCCCC2)CC2CCCN(C3CCCC3)C2)s1 (centres undefined),33,.,.,72,?,.
CCC(=O)Nc1ccc(C(=O)Nc2ccc3c(c2)OCO3)cc1,.,.,.,.,.,.
COCC(=O)Nc1ccc(Nc2ccccc2)cc1,.,.,.,60.5,.,.
Cc1cccc(OCc2nnc(SCC(=O)c3cccs3)n2C)c1C,21,.,.,.,.,.
